Data: ChEMBL document CHEMBL3988442, “University of Dundee, Small-Polar-MMV Screening Library” (2021)
Hit rate of the full screen: of about 69,000 compounds, about 1,000 (1.4%) showed an effect of 50% or more. Only a selection was taken, and strong results are over-represented in it overall.

Test system: Leishmania donovani
Assay: Leishmania intramacrophage assay
Format: functional, organism-based
Design: scale not given: in the data most compounds retested in dose-response had high values

COc1ncccc1CN1C[C@H]2CCN(C(C)C)C[C@H]2C1.O=C(O)C(F)(F)F.O=C(O)C(F)(F)F
Percent Effect (30.3 µM, […]): -4.656%

CCc1c(C)[nH]c(C2(N)CCCC2)nc1=O.Cl
Percent Effect (30.3 µM, […]): 9.424%

Fc1ccc(CN2C[C@@H](OCc3ccccn3)[C@H]3COC[C@H]32)cc1.O=C(O)C(F)(F)F.O=C(O)C(F)(F)F
Percent Effect (30.3 µM, […]): 38.45%

Cl.NC(=O)N1CC2(CCNCC2)c2cc(Cl)ccc21
Percent Effect (30 µM, 30.03 µM): 2.936%

CC(=O)Nc1cccc(-c2ccccc2CCN)c1
Percent Effect (30.3 µM, […]): -35.33%

Cn1nc(CN2CCCCC(N)C2)c2c(Cl)cccc21 (stereo not drawn)
Percent Effect (30.3 µM, […]): 74.89%

CC(C)NC(=O)c1ccc2c(c1)C1(CCN(C)CC1)C(=O)N2.O=C(O)C(F)(F)F
Percent Effect (30.3 µM, […]): 1.546%

COCCn1cc(C(=O)NCCS(N)(=O)=O)c2ccccc21
Percent Effect (30.3 µM, […]): 59.49%

Cc1nc(C2(NCc3cccc(F)c3F)CCCCC2)no1
Percent Effect (30.3 µM, […]): 15.79%

Cc1ccc(CN2C[C@@H]3CCN(Cc4ccncc4)C(=O)[C@H]3C2)s1.O=C(O)C(F)(F)F.O=C(O)C(F)(F)F
Percent Effect (30.3 µM, […]): 7.943%

CCS(=O)(=O)N1CCc2c(COCCN(C)C)cncc2C1.O=C(O)C(F)(F)F.O=C(O)C(F)(F)F
Percent Effect (30.3 µM, […]): 30.88%

O=C(C[C@@H]1COC[C@H]2CN(CC3CC3)C[C@@H]12)NCc1cccnc1.O=C(O)C(F)(F)F.O=C(O)C(F)(F)F
Percent Effect (30.3 µM, […]): 54.71%

Fc1cnc(N2CCO[C@H]3CN(CC4CCCCC4)C[C@H]32)nc1.O=C(O)C(F)(F)F
Percent Effect (30.3 µM, […]): -16.59%

CC(C)(CNc1ccc(C#N)c(C(F)(F)F)c1)C(N)=O
Percent Effect (30.3 µM, […]): 20.21%

O=C(O)C(F)(F)F.O=C(O)C(F)(F)F.c1cncc(COC[C@@H]2CCC[C@]23CNCCO3)c1
Percent Effect (30.3 µM, […]): 27.95%

O=C(O)C(F)(F)F.O=C(O)C(F)(F)F.c1cnc(N2CCCC3(CCN(CC4CC4)C3)C2)nc1 (stereo not drawn)
Percent Effect (30.3 µM, […]): 29.01%

Cc1ccc(C(=O)N2C[C@H](N3CCOCC3)[C@@H]3OCCC[C@@H]32)cn1.O=C(O)C(F)(F)F.O=C(O)C(F)(F)F
Percent Effect (30.3 µM, […]): 2.104%

CCN1C[C@H]2[C@@H](C1)N(S(=O)(=O)c1cccnc1)CC[C@H]2OC.O=C(O)C(F)(F)F.O=C(O)C(F)(F)F
Percent Effect (30 µM, 30.03 µM): -25.11%

Cc1nnc([C@H]2C[C@@H]3CCN(Cc4cc(C)on4)C[C@H]3O2)[nH]1
Percent Effect (30.3 µM, […]): 19.71%

Cl.Cl.NCC1[C@H]2CN(CCc3ccccc3)C[C@@H]12 (stereo partly drawn)
Percent Effect (30 µM, 30.03 µM): 31.54%

COc1ccccc1CC(=O)N1C[C@H]2CC[C@@H]1CN(Cc1cscn1)C2
Percent Effect (30.3 µM, […]): -17.19%

CC(C)NC(=O)[C@@H]1C[C@H]2NCC[C@H]2O1.Cl
Percent Effect (30.3 µM, […]): 56.79%

Cc1ccc(NC(=O)N2CCC(CO)(Nc3ccccc3)CC2)cc1
Percent Effect (30.3 µM, […]): 64.38%

Cc1cc(CN2CC[C@@H]3O[C@@H](c4nnc(C)o4)C[C@H]3C2)no1
Percent Effect (30.3 µM, […]): 55.35%

Cl.Cl.c1cc(COC[C@@H]2CCC[C@@]23CNCCO3)ccn1
Percent Effect (30 µM, 30.03 µM): 8.265%

O=C(C[C@@H]1COC[C@H]2CN(Cc3cccnc3)C[C@@H]12)N1CCCC1.O=C(O)C(F)(F)F.O=C(O)C(F)(F)F
Percent Effect (30.3 µM, […]): -30.89%

Fc1cccnc1O[C@@H]1CN(Cc2ccco2)[C@@H]2CCCO[C@@H]21.O=C(O)C(F)(F)F.O=C(O)C(F)(F)F
Percent Effect (30.3 µM, […]): 0.2133%

CC(N)Cc1ccccc1Sc1ccccc1.O=C(O)/C=C\C(=O)O (stereo not drawn)
Percent Effect (30.3 µM, […]): 100.2%
